The test system of assay [1] is Vero E6 infected with SARS-CoV-2. As to the kind of experiment: morphology score (similarity to uninfected cells); higher = more like uninfected cells. As to conditions: 24 h.
For assay [2] the test system is unchanged. The assay is described as follows: SARS-CoV-2 infection rate relative to infected DMSO; higher = more infection, active = 60 or less. As to conditions: 24 h.

As for `C[C@@H]1CN(Cc2ncccn2)C[C@H]1c1nc2c(cnn2C2CCOCC2)c(=O)[nH]1` (10 µM), in assay [1], the morphology score was determined as 0.11. Further, the SARS-CoV-2 infection rate in assay [2] was 108% (inactive).
Taken in the same sequence, the figures for `COc1cc(OC2CCN(C)CC2)ccc1Nc1ncc2c(n1)n(C1CCCC1)c(=O)n2C` (0.833333 µM) were 0.126 and 98% (inactive).
In assay [1], `COc1ccc(CCN(C)CCCN2CCc3cc(OC)c(OC)cc3CC2=O)cc1OC` [zatebradine] (10 µM) returned a morphology score of -0.00282. In assay [2], the SARS-CoV-2 infection rate was 112% (inactive).
`Cc1oc(-c2ccccc2)nc1CCOc1ccc(CC2SC(=O)NC2=O)c2sccc12` (stereo not given) [edaglitazone] (10 µM) came in with a morphology score in assay [1] of 0.29. Further, the SARS-CoV-2 infection rate in assay [2] was 90.5% (inactive).
For `Cc1ccc(-c2n[nH]c3c2C(c2cccc(O)c2)N(c2ccc(C(=O)O)cc2)C3=O)cc1` (stereo not given) (10 µM) the same measures were 0.169 and 91.5% (inactive).
Taken in the same sequence, the figures for `C[C@H]1CCC/C=C/[C@@H]2C[C@H](O)C[C@H]2[C@H](O)/C=C/C(=O)O1` [brefeldin-A] (0.833333 µM) were 0.0397 and 107% (inactive).
For `CCN(CC)CCOc1ccc(Cc2ccccc2)cc1` (10 µM) the same measures were 0.39 and 71% (inactive).
As for `CCCC[C@@H](C=O)NC(=O)[C@H](CC(C)C)NC(=O)OCc1ccccc1` [calpeptin] (10 µM), the morphology score in assay [1] is 0.815. Also, in assay [2], the SARS-CoV-2 infection rate was 12.5% (active).
For `c1cc2c3c(c1)c1c(n3CCNC2)CCCC1` (10 µM) the same measures were -0.0322 and 104% (inactive).
Turning to `C#CCOC(=O)C1=CCCN(C)C1` [arecaidine-propargyl-ester] (10 µM), the morphology score in assay [1] was determined as 0.0331. The SARS-CoV-2 infection rate in assay [2] is 93.5% (inactive).
Taken in the same sequence, the figures for `NS(=O)(=O)Cc1noc2ccccc12` [zonisamide] (10 µM) were 0.165 and 95.5% (inactive).
For `Cn1ncc(Cl)c1-c1cc(C(=O)N[C@H](CN)Cc2ccc(F)c(F)c2)oc1Cl` [uprosertib] (10 µM) the same measures were 0.441 and 96.5% (inactive).
Molecule `Cc1[nH]c2ccccc2c1CCNCc1ccc(/C=C/C(=O)NO)cc1` [panobinostat] (0.833333 µM) displayed a morphology score in assay [1] of -0.0995. The SARS-CoV-2 infection rate in assay [2] is 105% (inactive).
For `OB1OCc2cc(Cl)ccc21` (10 µM) the same measures were -0.0961 and 106% (inactive).
For `CCOc1ccc(Nc2nc(-c3c(C)nc4ccccn34)cs2)cc1` (0.833333 µM) the same measures were -0.00134 and 102% (inactive).
Taken in the same sequence, the figures for `CCC(CC)C(c1ccc(Nc2nc3ccccc3s2)cc1)n1cncn1` (stereo not given) [talarozole] (10 µM) were 0.326 and 74.5% (inactive).
For the molecule `CC(=O)CC/C=C(\C)CC/C=C(\C)CC/C=C(\C)CCC=C(C)C` [teprenone] (10 µM), the morphology score in assay [1] came out at 0.0677. In assay [2], the SARS-CoV-2 infection rate is 101% (inactive).
For `CN1CCC[C@@H](CC2c3ccccc3Sc3ccccc32)C1` (racemic) [metixene] (0.833333 µM) the same measures were 0.383 and 86% (inactive).
The molecule `Nc1nc(O)c2ncn(CCC(CO)CO)c2n1` [penciclovir] (10 µM) registered a morphology score in assay [1] of 0.0743. The SARS-CoV-2 infection rate in assay [2] was 93.5% (inactive).
On to `CC(=O)Oc1ccccc1C(=O)Nc1ncc([N+](=O)[O-])s1` [nitazoxanide] (10 µM), for which, in assay [1], the morphology score was 0.224. Moreover, in assay [2], the SARS-CoV-2 infection rate is 88% (inactive).
For `Cc1ccccc1N(C)C(=O)c1ccc([S+]([O-])c2nccs2)c([N+](=O)[O-])c1` (stereo not given) (0.833333 µM) the same measures were -0.0736 and 81% (inactive).
`CC(C)[N+](C)(CCOC(=O)C1c2ccccc2Oc2ccccc21)C(C)C` [propantheline] (10 µM) gave a morphology score in assay [1] of 0.214. In addition, the SARS-CoV-2 infection rate in assay [2] is 99.5% (inactive).
Take `N#Cc1c(Oc2ccc(F)c(NC(=O)Cc3cccc(C(F)(F)F)c3)c2)ccc2nc(NC(=O)C3CC3)sc12` (10 µM): the morphology score in assay [1] was -0.304. Further, the SARS-CoV-2 infection rate in assay [2] is 108% (inactive).
With `CC(=O)c1ccc(NS(C)(=O)=O)c(Oc2ccc(F)cc2F)c1` (10 µM), the morphology score in assay [1] worked out at 0.115. The SARS-CoV-2 infection rate in assay [2] was 92.5% (inactive).
For `CN1CCCN(C(c2ccccc2)c2ccc(Cl)cc2)CC1` (stereo not given) [homochlorcyclizine] (10 µM) the same measures were 0.29 and 59.5% (active).
Taken in the same sequence, the figures for `Cc1nc2sccn2c(=O)c1CCN1CCC(=C(c2ccccc2)c2ccc(F)cc2)CC1` (10 µM) were 0.149 and 81.5% (inactive).
`CCN(CC)CCOC(=O)C(c1ccccc1)c1ccccc1` [adiphenine] (10 µM): in assay [1], the morphology score was -0.106. Further, the SARS-CoV-2 infection rate in assay [2] was 110% (inactive).
For `Brc1c(NC2=NCCN2)ccc2nccnc12` [brimonidine] (10 µM) the same measures were 0.0346 and 106% (inactive).
With `COC(=O)C[C@](O)(CCC(C)(C)O)C(=O)O[C@@H]1C(OC)=C[C@]23CCCN2CCc2cc4c(cc2[C@H]13)OCO4` [harringtonine] (10 µM), in assay [1], the morphology score turned out to be 0.555. In addition, the SARS-CoV-2 infection rate in assay [2] was 49% (active).
Molecule `Cc1ccnc(NS(=O)(=O)c2ccc(N)cc2)n1` [sulfamerazine] (10 µM) gave a morphology score in assay [1] of 0.0324. In addition, in assay [2], the SARS-CoV-2 infection rate is 108% (inactive).

The values above are taken from the supplement of paper PMC13380429.
